The nature of test [1]: Her2 expression decrease, cell viability multiplex – SKBR3 breast tumor cells, AlphaScreen, ATP viability, primary screen (AID 461;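 active means Her2 level under about 52% in both replicate screens, with viability over 70% of control, limit read from the data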;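 on Her2 level: lower value means less Her2 protein in the cells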;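 on viability: percent of carrier control wells set as 100% viability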). To be noted: SKBR3 Her2 protein level, 18-24 h, measured here: SKBR3 viability, ATP luminescence, at 10 µM.
Test [2] addresses Receptor tyrosine-protein kinase erbB-2 (Homo sapiens) (UniProt P04626). The test is described as above. To be noted: 18-24 h, at 10 µM, stronger effect = lower value.
The nature of test [3]: reduced viability of SK-BR-3 breast cancer cells – cell-based, 24 h, human, pilot screen (AID 572;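 active means viability at or below 10% of carrier control in both of two separate runs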;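 further: compound exposure lasted between 18 and 24 h rather than exactly 24 h; 100% = carrier-treated control wells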). To be noted: SK-BR-3 viability, CellTiter-Glo luminescence, at 10 µM, stronger effect = lower value.
A short description of test [4]: HUVEC growth inhibition – cell-based, human, primary screen (AID 575;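 active means viability at or below 30% in both replicate assays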;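 further: 100% = median of untreated cell wells with 0.1% DMSO on each plate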). The note with it: HUVEC proliferation, CellTiter-Glo luminescence, 72 h; at 10 µM; stronger effect = lower value.
The nature of test [5]: H69AR cell proliferation blockers – human, duplicate replicates, primary screen (AID 580;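 active means viability at or under a set limit in both replicates, limit being median viability minus 3 SD, cut at about 48% in these data, passing the limit was not always enough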;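 further: 100% = mean luminescence of untreated wells and 0% = no signal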). The note with it: H69AR lung tumor cells viability, ATP luminescence, 72 h; at 10 µM; stronger effect = lower value.
Test [6] is described as follows: MRP1 drug-resistance reversers in H69AR cells – cell-based, doxorubicin co-treatment, pilot screen (AID 601;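 active means viability loss from added drug above about 55%, and viability with drug at most 40%, in both replicates, limit read from the data, passing the limit was not always enough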). To be noted: CellTiter-Glo, 72 h, at 10 µM; for differential viability (reversal): stronger effect = higher value. On the technique in general: Cellular ATP, detected with luciferase, serves as a proxy for viable cell number.
Test [7] can be described thus: yeast transport mutant growth inhibition pilot in 384-well plates, post-Golgi transport modulator project (AID 636; in the data active means inhibition above about 31%). The note with it: absorbance 615 nm, about 18 h, stronger effect = higher value.
Test [8] is described as follows: growth suppression of yeast trafficking mutant, preliminary HTS, modulators of trafficking downstream of Golgi apparatus project, 1536-format plate, OD 615 nm (AID 637). The note with it: yeast transport mutant growth, absorbance 615 nm, 18 h; stronger effect = higher value.
The nature of test [9]: S. cerevisiae growth inhibition in permissive medium (OD615), pilot counter-assay for S. cerevisiae lifespan shortening project, permissive growth control (AID 705;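 active means growth inhibition above 25% in both replicates, a cutoff set 3 SD above the mean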). To be noted: OD615, 24 h, at 10 µM, stronger effect = higher value.
Test [10] is described as follows: S. cerevisiae growth inhibition in restrictive medium, OD615, pilot screen, restrictive growth control, yeast lifespan reduction project (AID 706;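 active means growth inhibition above a set limit, 3 SD over mean compound inhibition, in both replicates, cut at about 43% in these data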;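 further: modified DeaD lifespan yeast strain shifted to restrictive glucose medium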). The note with it: OD615, 48 h, at 10 µM, stronger effect = higher value.
Test [11] can be described thus: doxorubicin toxicity protection in MRP-1 cells – H69AR cells, CellTiter-Glo, duplicate, MRP-1 activator project, pilot screen (AID 807;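 active means viability increase at or above a cutoff of the median across tested compounds plus 3 SD, cut at about 8.5% in these data, passing the limit was not always enough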;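 further: compound pretreatment 18-22 h then 72 h combined with doxorubicin; 0% = doxorubicin alone and 100% = vehicle without doxorubicin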). The note with it: H69AR viability with doxorubicin, CellTiter-Glo luminescence; at 10 µM; stronger effect = higher value.
A short description of test [12]: viability of HCT116 without oncogenic beta-catenin – human colon tumor cells, pilot screen (AID 823;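 active means cell viability at or below a set limit in both duplicate runs, the limit being the all-compound median minus 4 SD, cut at about 23% in these data, passing the limit was not always enough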;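 further: 0% = wells killed by 20 µM Hyamine and 100% = untreated DMSO cell wells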). To be noted: HCT116 beta-catenin knockout viability, CellTiter-Glo, 60 h; at 10 µM; stronger effect = lower value.
Test [13] in a line: viability of PTEN-null HCT116 cells – cell-based, HCT116 clonal line, CellTiter-Glo, pilot screen (AID 824;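 active means viability at or below 27.92% in each of two runs, the all-compound median minus 4 SD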;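 further: 0% = 20 µM Hyamine control and 100% = vehicle cell control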). To be noted: HCT116 PTEN-deleted viability, 60 h, at 10 µM, stronger effect = lower value.
Test [14] is described as follows: RAM pathway blockade in budding yeast – dse1pr::URA3 reporter, 5-FOA selection, pilot screen (AID 869;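 active means inhibition over a set limit, the all-compound mean plus 3 SD, in both replicate runs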;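 further: 0% = DMSO wells with no growth and 100% = 10 µM 1-NA-PP1 with full growth; RAM network block rescues cells from 5-FOA so hits raise OD615 growth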). The note with it: S. cerevisiae dse1pr::URA3 5-FOA growth, OD615, 2 d; at 10 µM; stronger effect = higher value; strain carries analog-sensitive mutant Cbk1 kinase.
Setting [15] is: H69AR cells + 2 uM doxorubicin, measured here: viability with 2 uM doxorubicin, stronger effect = lower value.
Setting [16] is: H69AR cells, compound alone cytotoxicity.

Records with an inconclusive call do not appear. Calls of active or inactive are those of the source. Unless noted, no stated cut-off is given here; in the data, active means inhibition above about 30%; inactive means the rest.

What is called viability is a read-out of living cells in per cent, often relative to untreated cells. What is called inhibition is the change of the read-out against control, counted positive when it falls.

Sequence of Receptor tyrosine-protein kinase erbB-2 (Homo sapiens) (P04626 whole entry, looked up): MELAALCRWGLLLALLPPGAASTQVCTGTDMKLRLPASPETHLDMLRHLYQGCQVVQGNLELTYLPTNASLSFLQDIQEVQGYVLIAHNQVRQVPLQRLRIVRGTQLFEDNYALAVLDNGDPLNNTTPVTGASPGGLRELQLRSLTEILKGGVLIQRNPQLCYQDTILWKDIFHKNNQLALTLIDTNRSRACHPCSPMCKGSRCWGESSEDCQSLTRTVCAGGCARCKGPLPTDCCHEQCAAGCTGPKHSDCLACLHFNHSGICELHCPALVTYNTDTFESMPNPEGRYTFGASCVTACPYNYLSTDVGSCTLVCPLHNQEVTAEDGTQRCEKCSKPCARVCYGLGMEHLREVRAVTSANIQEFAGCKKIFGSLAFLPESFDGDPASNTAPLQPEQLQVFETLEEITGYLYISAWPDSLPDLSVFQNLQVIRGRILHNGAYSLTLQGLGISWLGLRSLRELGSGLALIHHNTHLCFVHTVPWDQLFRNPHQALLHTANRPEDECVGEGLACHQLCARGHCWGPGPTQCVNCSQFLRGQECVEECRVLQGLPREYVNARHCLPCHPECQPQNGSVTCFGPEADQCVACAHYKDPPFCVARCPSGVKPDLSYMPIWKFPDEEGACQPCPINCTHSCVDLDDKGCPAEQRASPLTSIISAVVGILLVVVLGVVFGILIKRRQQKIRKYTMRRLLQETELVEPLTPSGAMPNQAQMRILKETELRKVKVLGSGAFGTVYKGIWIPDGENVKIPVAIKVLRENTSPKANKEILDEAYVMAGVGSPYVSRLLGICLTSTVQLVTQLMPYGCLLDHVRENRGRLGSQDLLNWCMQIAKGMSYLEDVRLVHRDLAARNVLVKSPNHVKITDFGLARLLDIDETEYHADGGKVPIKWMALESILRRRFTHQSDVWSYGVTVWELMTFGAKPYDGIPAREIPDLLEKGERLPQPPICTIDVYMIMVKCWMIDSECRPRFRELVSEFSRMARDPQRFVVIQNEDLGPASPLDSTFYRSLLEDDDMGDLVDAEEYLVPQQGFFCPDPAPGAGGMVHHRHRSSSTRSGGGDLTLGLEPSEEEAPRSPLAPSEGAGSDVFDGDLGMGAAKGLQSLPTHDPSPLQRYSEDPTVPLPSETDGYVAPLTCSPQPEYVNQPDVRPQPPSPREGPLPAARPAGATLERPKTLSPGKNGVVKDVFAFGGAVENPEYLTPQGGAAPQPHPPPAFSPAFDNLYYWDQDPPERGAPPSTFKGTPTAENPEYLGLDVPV

For `CC(C)CNC(=O)c1ccccc1NC(=O)CN(c1ccc2c(c1)OCCO2)S(C)(=O)=O`, the viability in test [1] is 92%; in test [3], 92% (inactive); in test [4] it was 96.8% (inactive); in test [5] it was 92.3% (inactive); in test [6] (setting [15]), 90.8%; in [6] (setting [16]), 92.3%. The Her2 level in test [2] was 121% (inactive). Further, the differential viability (reversal) in test [6] (H69AR cells + 2 uM doxorubicin) is 1.55% (inactive). Moreover, the inhibition in [7] is -0.27% (inactive); in [8] it was -8.23% (inactive).
For `O=C1C2C3C=CC(C3=C3CCCCC3)C2C(=O)N1c1ccccc1` (stereo not drawn), the viability is 131% in test [1]; 131% (inactive) in [3]; 103% (inactive) in test [4]; 95.8% (inactive) in test [5]; 94.7% in test [6] (setting [15]); 95.8% in test [6] (setting [16]). In test [2], the Her2 level was 89.5% (inactive). Further, the differential viability (reversal) in test [6] (H69AR cells + 2 uM doxorubicin) was 1.16% (inactive). For the same compound, the results for the inhibition in test [7] and in test [8] were -3.12% (inactive) and -2.06% (inactive), respectively.
Turning to `CCCCCC(=O)N1CC2(C)CN(C(=O)CCCCC)CC(C)(C1)C2=O`, the viability in test [1] was 87%; in [3], 87% (inactive); in [4] it was 96.9% (inactive); in [5], 87.5% (inactive); in test [6] (setting [15]) it was 83.4%; in test [6] (setting [16]) it was 87.5%. Also, the Her2 level in test [2] was 93% (inactive). For the same compound, the differential viability (reversal) in test [6] (H69AR cells + 2 uM doxorubicin) is 4.14% (inactive). The inhibition was 0.9% (inactive) in test [7] and 6.67% (inactive) in [8].
With `Cc1cccc2cc(C#N)c(NCCNC(=O)NC3CCCCC3)nc12`, the viability is 97.5% in [1]; 97.5% (inactive) in test [3]; 48.3% (inactive) in test [4]; 75.1% (inactive) in test [5]; 82.7% in test [6] (setting [15]); 75.1% in [6] (setting [16]). Moreover, in test [2], the Her2 level is 84.5% (inactive). Moreover, the differential viability (reversal) in test [6] (H69AR cells + 2 uM doxorubicin) was -7.59% (inactive). The inhibition in [7] was -2.37% (inactive); in test [8], -3.45% (inactive).
In the case of `COc1ccc(N2C(=O)CC(N3CCCC4CCCCC43)C2=O)cc1` (stereo not drawn), the viability in [1] was 102%; in [3], 102% (inactive); in test [4], 109% (inactive); in test [5] it was 90.8% (inactive); in [6] (setting [15]), 81.5%; in test [6] (setting [16]) it was 90.8%. The viability in [12] is 98.3% (inactive); in test [13], 101% (inactive). The Her2 level in [2] was 125% (inactive). For the same compound, the differential viability (reversal) in test [6] (H69AR cells + 2 uM doxorubicin) is 9.28% (inactive). Moreover, the inhibition in test [7] is -4.03% (inactive); in test [8], -6.83% (inactive); in test [14], 0.71% (inactive). The growth inhibition in [9] was -3.32% (inactive); in test [10], 3.25% (inactive). Besides, in test [11], the viability increase is -0.71% (inactive).
Turning to `CC(NC(=O)c1cn(C)c2ccc(S(=O)(=O)N3CCCC3)cc2c1=O)c1ccc2c(c1)OCCO2` (stereo not drawn), the viability was 89% in test [1]; 89% (inactive) in test [3]; 85.6% (inactive) in [4]; 77.8% (inactive) in [5]; 44% in [6] (setting [15]); 77.8% in test [6] (setting [16]). Moreover, the viability is 75.5% (inactive) in test [12] and 76% (inactive) in test [13]. In test [2], the Her2 level is 78.5% (inactive). Besides, in [6] (H69AR cells + 2 uM doxorubicin), the differential viability (reversal) is 33.8% (inactive). Also, the results for the inhibition in test [7], in test [8] and in [14] were -6.22% (inactive), 4.75% (inactive) and 2.6% (inactive), respectively. Also, the growth inhibition in [9] is -9.02% (inactive); in [10] it was -24.8% (inactive). In addition, the viability increase in test [11] is -4.7% (inactive).
Consider `CC1CN(c2nc3ccccc3nc2C(C#N)C(=O)OC2CCCCC2)CC(C)O1` (stereo not drawn), for which the viability is 94% in test [1]; 94% (inactive) in [3]; 78.7% (inactive) in test [4]; 96.1% (inactive) in test [5]; 83.5% in test [6] (setting [15]); 96.1% in test [6] (setting [16]). Further, the Her2 level in test [2] is 97% (inactive). Further, in test [6] (H69AR cells + 2 uM doxorubicin), the differential viability (reversal) was 12.6% (inactive). Besides, the results for the inhibition in test [7] and in [8] were -5.07% (inactive) and 2.54% (inactive), respectively.
Consider `O=c1[nH]c(Nc2ccccc2)cc2ccccc12`, for which the viability in [1] is 94.5%; in [3], 94.5% (inactive); in [4] it was 82.2% (inactive); in test [5] it was 101% (inactive); in test [6] (setting [15]), 97.9%; in test [6] (setting [16]), 101%. Further, the Her2 level in [2] was 92% (inactive). Further, in test [6] (H69AR cells + 2 uM doxorubicin), the differential viability (reversal) was 3.34% (inactive). The inhibition in test [7] was 2.5% (inactive); in [8] it was 14.3% (inactive).
With `Cc1ccc2occ(CN3CCN(c4ccccc4)CC3)c(=O)c2c1`, the viability in test [1] is 104%; in [3] it was 104% (inactive); in test [4], 89% (inactive); in [5], 87.5% (inactive); in test [6] (setting [15]), 94.2%; in [6] (setting [16]), 87.5%. Also, the Her2 level in test [2] was 104% (inactive). Further, the differential viability (reversal) in [6] (H69AR cells + 2 uM doxorubicin) is -6.67% (inactive). Moreover, the inhibition in test [7] was -1.04% (inactive); in test [8], -3.77% (inactive).
Consider `Cc1occc1C(=O)Nc1cccnc1`, for which the viability is 101% in test [1]; 101% (inactive) in test [3]; 100% (inactive) in test [4]; 97.7% (inactive) in [5]; 94.1% in [6] (setting [15]); 97.7% in test [6] (setting [16]). In addition, the Her2 level in test [2] is 92% (inactive). Besides, the differential viability (reversal) in test [6] (H69AR cells + 2 uM doxorubicin) is 3.58% (inactive). Also, the inhibition in test [7] was -7.73% (inactive); in [8], 2.9% (inactive).
For the compound `C/C(CC(O)(/C=N/O)c1ccccc1)=N\O` (stereo not drawn), the viability in [1] is 86%; in test [3], 86% (inactive); in test [4], 107% (inactive); in test [5], 94% (inactive); in test [6] (setting [15]) it was 91.1%; in [6] (setting [16]), 94%. For the same compound, the Her2 level in test [2] is 91.5% (inactive). In test [6] (H69AR cells + 2 uM doxorubicin), the differential viability (reversal) was 2.94% (inactive). Further, the inhibition is -0.26% (inactive) in [7] and 3.77% (inactive) in [8].
As for `O=C1c2ccccc2C(=O)N1CCCn1nnc(-c2ccc(N3CCOCC3)cc2)n1`, the viability in test [1] is 110%; in test [3] it was 110% (inactive); in test [4] it was 103% (inactive); in test [5] it was 95.9% (inactive); in test [6] (setting [15]), 95.1%; in test [6] (setting [16]) it was 95.9%. Further, the Her2 level in test [2] is 90.5% (inactive). For the same compound, the differential viability (reversal) in test [6] (H69AR cells + 2 uM doxorubicin) is 0.795% (inactive). Further, the inhibition in test [7] was -4.53% (inactive); in [8], -4.43% (inactive).
In the case of `O=C(Oc1cc2oc(=O)c3c(c2cc1Cl)CCCC3)c1ccco1`, the viability was 82% in test [1]; 82% (inactive) in test [3]; 89.6% (inactive) in test [4]; 80.2% (inactive) in test [5]; 93.2% in test [6] (setting [15]); 80.2% in test [6] (setting [16]). Besides, the viability in test [12] is 108% (inactive); in test [13], 104% (inactive). For the same compound, the Her2 level in test [2] is 87% (inactive). In test [6] (H69AR cells + 2 uM doxorubicin), the differential viability (reversal) was -13.1% (inactive). Further, the results for the inhibition in test [7], in test [8] and in test [14] were 1.28% (inactive), -4% (inactive) and 1.97% (inactive), respectively. Further, the growth inhibition in test [9] is -14.7% (inactive); in test [10] it was -13.7% (inactive). In [11], the viability increase was -3.67% (inactive).

The record behind these values is PubChem BioAssay.
